Screening results deposited in PubChem BioAssay by National Center for Advancing Translational Sciences (NCATS).
Only a selection was taken, and hits are over-represented in it overall.
TDP1 cell noCPT: qHTS for Inhibitors of human tyrosyl-DNA phosphodiesterase 1 (TDP1): qHTS in cells in absence of CPT; DT40 Tdp1-/- hTDP1 cells, no CPT, ATP luminescence, 48 h; Potency, µM (series often up to 46.2 µM), for inactives: at the highest dose activity change, negative = growth inhibition, hits mostly inhibitors; 420,000 compounds, 15% hits; note: potency is the fitted concentration of half-maximal effect; nearly all actives have a fitted effect of over 55% in size
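Compound effects on proliferation are scored in DT40 Tdp1-/-;hTDP1 cells in the absence of CPT. ATP levels (CellTiter-Glo luminescence) are recorded after a ≥48 hr, 37 °C incubation.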
HT1080-NT tox: kills 2HG-producing HT-1080-NT fibrosarcoma cells | HT-1080-NT fibrosarcoma viability, CellTiter-Glo ATP luminescence, 48 h | AID 686970 | Potency, µM (highest dose often 46.1 µM), for the others: top-dose activity, negative = less viability, usual class: cytotoxic | 360,000 compounds, 1.6% hits;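 note: NT is the 2HG producing partner of a matched IDH1 knockdown line; potency is the fitted concentration of half-maximal effect; 0% = DMSO-treated cells and -100% = media-only wells without cells; nearly all actives have a fitted effect of over 55% in size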
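HT-1080-NT; 750 cells/well; 5% FBS RPMI; 48 h compound, 37 degrees C; CellTiter-Glo luminescence; curve fitting and curve-class assignment.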
IL1B secr inh: blocks inflammasome-driven IL-1 beta release | THP-1 LPS/ATP IL-1B secretion, AlphaLISA, 16 h; hits give low values | activity change, % at 57.5 µM | 360,000 compounds, 4.7% hits; in the data active = activity change below about -50%; inconclusive = mostly about -30% to -49%
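Secreted IL-1B measured by AlphaLISA bead assay after 16 h compound exposure of THP-1 cells; compounds (final up to 57.5 uM) added 1 h before LPS (250 ng/mL) and ATP (1.25 mM) stimulation; lower signal means less secretion.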
DT40 TDP1 CPT: growth inhibition of DT40 Tdp1-/-;hTDP1 cells with camptothecin (screen for TDP1 inhibitors) | 420,000 compounds, 12% hits | Potency, µM (series often up to 46.2 µM), for the others: at the top dose activity change, negative = growth inhibition, most hits filed as inhibitors | AID 686979 | chicken DT40 Tdp1-/-;hTDP1 cells + 20 nM CPT, ATP luminescence, 48 h; note: potency is the fitted concentration of half-maximal effect; nearly all actives have a fitted effect of over 55% in size
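Cell growth measured by CellTiter-Glo luminescence after a minimum 48 h, 37 C compound exposure with 20 nM CPT in Tdp1-knockout DT40 cells stably expressing hTDP1, seeded 400/well; qHTS titration format.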
12-LOX inh: ALOX12 (human) lipoxygenase inhibition | AID 1671190 | Potency, µM (doses to about 108 µM), for the others: at the top dose activity change, negative = inhibition, most hits filed as inhibitors | P18054 | purified 12hLO, xylenol orange hydroperoxide absorbance | 580,000 compounds, 1.1% hits; note: potency is the fitted concentration of half-maximal effect
Target sequence (P18054 whole entry, looked up): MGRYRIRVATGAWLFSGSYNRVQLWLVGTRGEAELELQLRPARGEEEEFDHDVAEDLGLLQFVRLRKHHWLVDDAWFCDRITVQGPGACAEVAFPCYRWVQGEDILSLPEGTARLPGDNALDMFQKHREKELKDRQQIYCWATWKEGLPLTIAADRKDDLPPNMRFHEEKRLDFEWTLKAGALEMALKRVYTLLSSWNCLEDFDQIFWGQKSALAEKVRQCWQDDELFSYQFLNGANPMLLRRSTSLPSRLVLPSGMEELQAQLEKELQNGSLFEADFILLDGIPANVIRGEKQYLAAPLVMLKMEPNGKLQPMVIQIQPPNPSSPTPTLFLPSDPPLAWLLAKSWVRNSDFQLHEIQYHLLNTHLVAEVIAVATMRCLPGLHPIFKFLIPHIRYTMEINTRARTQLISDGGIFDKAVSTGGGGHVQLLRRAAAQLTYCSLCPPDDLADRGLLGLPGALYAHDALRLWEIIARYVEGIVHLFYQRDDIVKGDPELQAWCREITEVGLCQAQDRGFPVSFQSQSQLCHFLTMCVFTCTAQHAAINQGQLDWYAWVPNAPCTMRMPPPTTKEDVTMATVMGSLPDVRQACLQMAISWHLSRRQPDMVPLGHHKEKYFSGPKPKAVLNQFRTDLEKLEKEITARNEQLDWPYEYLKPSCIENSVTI
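Purified human 12hLO at 150 nM in 25 mM Hepes, 0.01% Triton X-100, pH 7.0, preincubated 15 min at room temperature with compound. Reaction started with 40 uM arachidonic acid, 30 min at room temperature. Hydroperoxide measured by Fe-xylenol orange, 573/405 nm absorbance ratio.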
HT1080 IDH1KD tx: kills HT-1080 cells with IDH1 knockdown | AID 686971 | Potency, µM (series often up to 46.1 µM), for the others: at the highest dose activity, negative = toxicity, hits mostly cytotoxic | 360,000 compounds, 2% hits | HT-1080 IDH1 knockdown viability, ATP luminescence, 48 h;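 note: potency is the fitted concentration of half-maximal effect; 0% = DMSO wells and -100% = cell-free medium wells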
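Knockdown cells (IDH1KD HT-1080) received compounds 2 h after plating at 750 cells/well and were kept 48 h at 37 °C in 5% FBS RPMI. A CellTiter-Glo luminescence read gave % activity for curve fitting.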
Numbers without * were called inactive; [ ] = another dose, or the depositor's remark. Unless noted, calls come from the whole dose curve; as a rule, active = well fitted curve in the direction sought with a large enough effect; inconclusive = small, poorly fitted or top-dose-only effect, or another doubt; inactive = no such curve, though single readings can be large; an effect the other way counts as inactive or inconclusive. Unless noted, % is set by controls: 0 for no effect and ±100 for the full control effect.

`O=C(COC(=O)c1ccccc1Cl)NCc1cccs1` gave TDP1 cell noCPT 0%, HT1080-NT tox 5%, IL1B secr inh 7, DT40 TDP1 CPT -4%, 12-LOX inh -5% and HT1080 IDH1KD tx 9%.
For CN(C)S(=O)(=O)c1ccc(C(=O)Nc2nnc(SCc3ccccc3)s2)cc1 the results were TDP1 cell noCPT 16%, HT1080-NT tox 6%, IL1B secr inh 25, DT40 TDP1 CPT -3%, 12-LOX inh -19% and HT1080 IDH1KD tx 13%.
Screening Cc1sc2nc(CN3CCCCC3)nc(Sc3nnnn3C3CC3)c2c1C returned 12-LOX inh -16%.
Screening COc1ccc(N2CCN(S(=O)(=O)c3ccc4c(c3)CCCC4)CC2)c([N+](=O)[O-])c1 returned TDP1 cell noCPT 23µM*, HT1080-NT tox inconclusive, IL1B secr inh -62*, DT40 TDP1 CPT 16µM*, 12-LOX inh 1% and HT1080 IDH1KD tx -28%.
OC(C[n+]1c(Cl)ccc2ccccc21)c1ccccc1 (stereo unspecified) was read as TDP1 cell noCPT inconclusive and DT40 TDP1 CPT 8.9µM*.
Screening COc1ccc(C(=O)NN(C)c2nc(C(F)(F)F)nc3ccccc23)cc1 returned TDP1 cell noCPT 0.21µM*, HT1080-NT tox inconclusive, IL1B secr inh 94, DT40 TDP1 CPT 0.18µM*, 12-LOX inh -19% and HT1080 IDH1KD tx 0.0065µM*.
CC(C)(C)c1ccc(C(=O)N2CCCN(c3ccc([N+](=O)[O-])cn3)CC2)cc1 was read as TDP1 cell noCPT 18µM*, HT1080-NT tox -1%, IL1B secr inh 0, DT40 TDP1 CPT inconclusive, 12-LOX inh 0% and HT1080 IDH1KD tx -9%.
`Cc1cn([C@@H]2C[C@@H](O)[C@H](CO)O2)c(=O)[nH]c1=O` gave 12-LOX inh 10%[57.4 µM].
For COc1ccc(N2CCN(C(=O)C3CCCN(S(=O)(=O)c4ccc(C)cc4)C3)CC2)cc1 (stereo unspecified) the results were TDP1 cell noCPT 9.2µM*, HT1080-NT tox 2%, IL1B secr inh -2, DT40 TDP1 CPT 9.2µM*, 12-LOX inh -10% and HT1080 IDH1KD tx 7%.
Screening COCCOCC1(CNC(=O)C2CCCC2)C[C@@H](O)[C@@H](O)C1 (stereo partly specified) returned 12-LOX inh 75%[176 µM].
CCCCOc1ccccc1C(=O)NNC(=S)NC(=O)c1ccccc1[N+](=O)[O-] was read as TDP1 cell noCPT 18µM*, HT1080-NT tox inconclusive, IL1B secr inh 67, DT40 TDP1 CPT 26µM*, 12-LOX inh inconclusive and HT1080 IDH1KD tx inconclusive.
`O=C1CC(c2ccccc2F)c2cc3c(cc2N1)CCC3` (stereo unspecified) gave TDP1 cell noCPT 4.6µM*, HT1080-NT tox 1.6µM*, IL1B secr inh 41, DT40 TDP1 CPT 3.3µM*, 12-LOX inh 22% and HT1080 IDH1KD tx 0.89µM*.
`CC1=C(C)C(=O)C(C(CCCCCC(=O)O)c2ccccc2)=C(C)C1=O` (stereo unspecified) gave TDP1 cell noCPT inconclusive, DT40 TDP1 CPT 17µM* and 12-LOX inh -15%[57.4 µM].
O=C(NCCc1cnc[nH]1)c1ccc(-c2ccccc2)cc1 was read as TDP1 cell noCPT -10%, HT1080-NT tox -6%, IL1B secr inh -54*, DT40 TDP1 CPT -41%, 12-LOX inh -3% and HT1080 IDH1KD tx -11%.
Screening CC1(C(=O)O)CCN(Cc2ccccc2)CC1 returned 12-LOX inh 0%[12.5 µM].
COc1ccccc1CN1CC2(C1)C(=O)N(CCCN1CCCC1=O)C(=O)[C@@H]1C[C@@H](O)CN12 was read as 12-LOX inh -1%.
Screening Cc1sc2ncnc(NC3CCN(Cc4ccccc4)CC3)c2c1C returned TDP1 cell noCPT 3.7µM*, HT1080-NT tox inconclusive, IL1B secr inh inconclusive, DT40 TDP1 CPT 2.6µM*, 12-LOX inh 4% and HT1080 IDH1KD tx inconclusive.
For Clc1cccc(Cl)c1Cn1cnc2c(N3CCCCCC3)ncnc21 the results were TDP1 cell noCPT 10µM*, HT1080-NT tox -6%, IL1B secr inh -74*, DT40 TDP1 CPT 18µM*, 12-LOX inh -23% and HT1080 IDH1KD tx -4%.
Screening CN1CCN(c2nc(-c3ccc(Cl)s3)cs2)CC1 returned TDP1 cell noCPT inconclusive, HT1080-NT tox 1%, IL1B secr inh -16, DT40 TDP1 CPT 2%, 12-LOX inh 8.9µM* and HT1080 IDH1KD tx 1%.
`O=C(Nc1ccc2c(c1)OCO2)c1cc(C2CCCCN2C(=O)c2ccc3ccccc3c2)on1` (stereo unspecified) gave TDP1 cell noCPT 15µM*, HT1080-NT tox -5%, IL1B secr inh -26, DT40 TDP1 CPT 18µM*, 12-LOX inh -24% and HT1080 IDH1KD tx 4%.
Screening O=C1NC(C(=O)Nc2ccccc2)Cn2cccc21 (stereo unspecified) returned 12-LOX inh 18%.
CCC(CC)C(=O)Nc1ccc(C)c(C)c1 was read as 12-LOX inh 24%.
`CCN1c2cc(C(=O)Nc3ccc(Cl)c(C)c3)ccc2C(=O)N2CCCCC21` (stereo unspecified) gave 12-LOX inh 2%.
CCCCc1c(C)nc2ccc(C)cc2c1SCC(=O)O was read as 12-LOX inh 0%.
`CC(C)c1cccc(-c2ccc3c(c2)S(=O)(=O)c2cccc(C(=O)NCc4ccccc4Cl)c2C3=O)c1` gave TDP1 cell noCPT 6.5µM*, HT1080-NT tox 14%, IL1B secr inh 18, DT40 TDP1 CPT 2.6µM* and HT1080 IDH1KD tx 4%.
Cc1ccc2cccc(Oc3nnnn3-c3ccccc3)c2n1 was read as TDP1 cell noCPT -28%, HT1080-NT tox -7%, IL1B secr inh 2, DT40 TDP1 CPT -16%, 12-LOX inh 3% and HT1080 IDH1KD tx -8%.
Screening Cc1ccc(C)c(NC(=O)Cn2c(=O)n(Cc3ccc4c(c3)OCO4)c(=O)c3ccc(C(=O)NC4CCCCC4)cc32)c1 returned TDP1 cell noCPT inconclusive, DT40 TDP1 CPT 2.6µM* and 12-LOX inh 0%.
COc1ccc2nc(NC(=O)c3cc(S(=O)(=O)N4CCOCC4)ccc3C)sc2c1 was read as TDP1 cell noCPT 18µM*, HT1080-NT tox -6%, IL1B secr inh -21, DT40 TDP1 CPT inconclusive, 12-LOX inh 0% and HT1080 IDH1KD tx -13%.
`O=[N+]([O-])c1ccc(/C=N/NC(=S)Nc2ccccc2C(F)(F)F)o1` gave TDP1 cell noCPT 13µM*, HT1080-NT tox 12%, IL1B secr inh 0, DT40 TDP1 CPT 8.2µM*, 12-LOX inh inconclusive and HT1080 IDH1KD tx 1%.
